# Assay results taken from paper PMC4336329 (PLoS ONE, 2015).
# Out of some 310,000 compounds screened, about 14,000 (4.5%) showed an effect of 50% or more. Effects have a minus sign here. What follows is part of a selection rich in strong results, with near analogues and random picks from the rest.
# Molecular target: human ether-à-go-go-related gene (hERG) potassium channel (human, UniProt Q12809)
# Test: primary screen, population patch clamp on CHO cells stably expressing hERG; higher = less effect of the substance
# 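Note: peak tail current of the secondary pulse compared with the same well before compound.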
# Chain of human ether-à-go-go-related gene (hERG) potassium channel (Q12809 whole entry, looked up): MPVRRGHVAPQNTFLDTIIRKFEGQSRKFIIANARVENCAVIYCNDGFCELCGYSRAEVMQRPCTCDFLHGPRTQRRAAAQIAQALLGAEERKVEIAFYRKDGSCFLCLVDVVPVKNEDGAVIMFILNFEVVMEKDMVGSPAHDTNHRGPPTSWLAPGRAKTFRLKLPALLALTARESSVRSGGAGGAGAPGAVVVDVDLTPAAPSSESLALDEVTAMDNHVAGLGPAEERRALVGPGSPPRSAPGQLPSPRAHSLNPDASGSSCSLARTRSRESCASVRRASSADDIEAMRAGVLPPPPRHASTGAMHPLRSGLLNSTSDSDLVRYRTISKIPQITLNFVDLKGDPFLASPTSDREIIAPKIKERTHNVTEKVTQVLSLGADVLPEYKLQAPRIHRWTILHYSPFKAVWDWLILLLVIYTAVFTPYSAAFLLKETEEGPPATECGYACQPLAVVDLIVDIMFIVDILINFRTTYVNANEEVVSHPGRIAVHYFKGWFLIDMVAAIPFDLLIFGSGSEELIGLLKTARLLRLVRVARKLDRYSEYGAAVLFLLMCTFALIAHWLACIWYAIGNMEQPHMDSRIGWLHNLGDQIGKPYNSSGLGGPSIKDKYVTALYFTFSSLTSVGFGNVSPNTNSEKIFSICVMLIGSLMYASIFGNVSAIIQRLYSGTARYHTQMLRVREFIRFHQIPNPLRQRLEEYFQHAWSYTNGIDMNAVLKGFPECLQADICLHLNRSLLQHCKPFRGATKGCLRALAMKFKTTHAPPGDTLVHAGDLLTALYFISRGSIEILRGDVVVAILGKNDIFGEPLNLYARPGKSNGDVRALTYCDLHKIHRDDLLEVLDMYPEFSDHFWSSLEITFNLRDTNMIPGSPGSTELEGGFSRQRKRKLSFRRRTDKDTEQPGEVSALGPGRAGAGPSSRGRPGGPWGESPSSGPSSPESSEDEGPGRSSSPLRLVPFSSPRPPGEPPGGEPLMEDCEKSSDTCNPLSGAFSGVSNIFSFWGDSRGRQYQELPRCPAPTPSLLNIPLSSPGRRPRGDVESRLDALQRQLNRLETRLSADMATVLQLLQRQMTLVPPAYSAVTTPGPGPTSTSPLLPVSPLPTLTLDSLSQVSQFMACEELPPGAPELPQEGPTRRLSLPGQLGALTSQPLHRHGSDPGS
row,SMILES,"hERG current change (%, negative = inhibition) at 10uM [%]"
1,C[C@H]1CN=C(Nc2ccccc2)N1CC1CCCCC1,0.474
2,CN1CCN(c2nc(N3CCN(CCO)CC3)nc3ccccc23)CC1.Cl,7.33
3,COc1ccc(CCC(=O)N2CCN(c3ccc([N+](=O)[O-])cc3)CC2)cc1OC,-81.5
4,COc1ccc(N2CCc3c(C)nc4c(OC)cccc4c32)cc1,-73.5
5,CC(=O)Nc1ccc(C(=O)NNC(=O)c2ccccc2-n2cccc2)cc1,6.54
6,O=C(NCCc1nccs1)C1CCC(=O)N(CCc2ccc(Cl)cc2)C1 (stereo not shown),-31.6
7,O=C(/C=C/c1ccccc1[N+](=O)[O-])N1CCOCC1,15.5
8,CN(C)S(=O)(=O)c1cccc(NC(=S)NC2CCCCC2)c1,6.69
9,CN1CCN(CCCNC(=O)c2ccc3c(c2)N(Cc2ccccc2)CCS3)CC1,-23.6
10,CCN1CCc2nc3ccccc3c(C(=O)Nc3ccc(NC(C)=O)cc3)c2C1,10.2
11,COc1cc2c(c(OC)c1OC)-c1c(cc3c(c1OC)OCO3)[C@@H](OC(C)=O)[C@H](C)[C@H](C)C2,-66.8
12,Cn1cc(CN2CCN(c3ncccn3)CC2)c(-c2cccc(Cl)c2)n1,-20.5
13,COCCNc1ccc(-c2n[nH]c(=O)c3ccccc23)cc1[N+](=O)[O-],9.51
14,CCc1ccc(CN2CCCC(CNC(=O)c3cc(OC)cc(OC)c3)C2)cc1 (stereo not shown),-69.9
15,Cc1ccccc1-c1nc(CN2CCC(C(=O)NCC3CCCO3)CC2)c(C)o1 (stereo not shown),-54.5
16,C=CCC1NS(=O)(=O)OC2CCCC12 (stereo not shown),10.6
17,c1ccc(Cc2nc3ccccc3n2Cc2ccccc2)cc1,-53.4
18,Cl.O=C(COc1ccccc1Cc1ccccc1)NCCCN1CCOCC1,-32.1
19,Cc1cccn2c(CN[C@@H]3CCCC[C@H]3c3ccccc3)c(C(=O)N3CCOCC3)nc12,-12.9
20,COc1ccc(OCCCN2CCc3ccccc3C2)cc1.Cl,-47.5
21,O=C1CCC(c2ccc3c(c2)CCC3)=NN1,17.3
22,COc1ccc(C(CNC(=O)c2cc(S(=O)(=O)N3CCCC3)ccc2Cl)N2CCCC2)cc1 (stereo not shown),-31.6

row,SMILES,"hERG current change (%, negative = inhibition) at 10uM [%]"
1,Cc1ccccc1-c1cnn(-c2cccc([N+](=O)[O-])c2)c1N,-56.7
2,Cc1cccc2c1N(N=O)CCC2,-2.33
3,CCCCOc1nc2ccccc2c(=O)n1-c1ccccc1,-11.6
4,CCOC(=O)c1c(NC(=O)COc2ccccc2OCC)sc2c1CC(C)(C)NC2(C)C,13.3
5,COc1cccc(CNC(=O)CCC2CCCN(C(=O)CCC(F)(F)F)C2)c1 (stereo not shown),-5.17
6,COCCn1c(SC(C)C(=O)NCC2CCCO2)nc2scc(-c3ccc(F)cc3)c2c1=O (stereo not shown),-66.5
7,CCC(=O)NC(=S)N1CCN(c2ccc([N+](=O)[O-])cc2Cl)CC1,-26.4
8,CCOCc1nnc(NC(=O)C2CC(=O)N(C3CCCC3)C2)s1 (stereo not shown),4.92
9,Cc1ccc(C)c(NC(=S)NC(C)C(c2ccccc2)N2CCN(C)CC2)c1 (stereo not shown),-48
10,CCc1c(C)nc(N)nc1N1N=C1SC(C(C)=O)C(C)=O,27.8
11,O=C(c1ccc2c(c1)N(Cc1ccc(F)cc1)CCS2)N1CCOCC1,-23.3
12,COc1ccc(S(=O)(=O)Cc2ccc(C(=O)N3CCN(c4ccccc4)CC3)o2)cc1,-37.6
13,Cc1onc(-c2ccccc2Cl)c1C(=O)N1CCOC12CCCCC2,1.15
14,Cc1ccccc1NC(=O)NC1CCCCCCC1,8.64
15,O=C(NC1CC1)c1cc(-c2ccccn2)nc2ccccc12,-29.5
16,COc1ccc(C)cc1NC(=O)C(Sc1nnc(Nc2cc(C)ccc2OC)s1)c1ccccc1 (stereo not shown),0.631
17,COc1ccc(-c2[nH]c3ccccc3c2SCCNC(=O)c2cc3ccccc3oc2=O)cc1,-0.175
18,O=C(Nc1ccccc1Cl)OC1CCCCC1,22.7
19,Cc1c(NC(=O)c2ccc([N+](=O)[O-])o2)cccc1-c1nc2ncccc2o1,-11.8
20,COc1cccc(CCC(=O)N(C)C2CCCN(Cc3ccccc3F)C2)c1 (stereo not shown),-0.453
21,COc1cccc(OCCn2cc(C=O)c3ccccc32)c1,15.2
22,CN(C)/C=N/c1sccc1C(N)=O,6.62

row,SMILES,"hERG current change (%, negative = inhibition) at 10uM [%]"
1,Cc1ccc(-c2nc(CSc3nc4ccccc4c(=O)n3C)cs2)cc1,9.52
2,O=C(NNC(=O)c1cc(-c2ccco2)nc2ccccc12)c1ccccc1,-3.05
3,Cc1cc(C)c(S(=O)(=O)c2ccccc2)c(N(C)C)n1,4.06
4,CSc1ncc(C(=O)Nc2ccccc2C)c(C)n1,12.5
5,Cc1cc(CNC(=O)c2cccnc2Cl)c2ccccc2n1,-2.82
6,O=C(Nc1ccn(-c2ccccc2)n1)c1ccc(Cl)cc1,-8.56
7,N=c1ccccn1CC(O)COc1ccccc1 (stereo not shown),-3.09
8,O=C(C1COc2ccccc2O1)N1CCN(c2ccccc2F)CC1 (stereo not shown),9.47
9,CCCOc1ccc(CCc2n[nH]c(=S)n2Cc2ccccc2)cc1,-7.26
10,CSc1cccc(NC(=O)CCCOc2ccc(Cl)cc2C)c1,-2.48
11,COc1ccc(N/N=C(\C#N)C(=N)N2CCOCC2)cc1,11.4
12,Br.CCCCCN1C2=NCCN2c2ccccc21,-71.4
13,CCOC(=O)c1[nH]c2ccc(Br)cc2c1NC(=O)CCN1CCC(C(=O)OCC)CC1,-73.9
14,CCN(CC)CCN(C(=O)C1=COCCO1)c1nc2cc3c(cc2s1)OCO3.Cl,-72
15,COc1ccc(S(=O)(=O)N2CCCCC2)cc1NC(=O)CCNC(=O)c1ccccc1Cl,-11
16,COc1ccc(OC)c(S(=O)(=O)N2CCC(C(=O)NCc3ccncc3)CC2)c1,16.4
17,CCC1CCCCN1C(=O)CSc1nc(C)cc(C)n1 (stereo not shown),-12.8
18,CCC(=O)Nc1ccc(NC(=O)CSc2nnc(-c3ccco3)n2CC)cc1,8.22
19,Cc1ccc(N2CC(C(=O)Nc3ccc4c(c3)OCO4)CC2=O)cc1 (stereo not shown),9.48
20,O=C(CN1C(=O)CSc2ncccc21)N1CCOCC1,-6.66
21,CC1CCN(Cc2c(C(=O)N/N=C/c3cc(Br)ccc3O)nnn2-c2nonc2N)CC1,19.9
22,COc1ccccc1CN1CCN(Cc2nc(-c3ccc(C)cc3)oc2C)CC1,-58.8

row,SMILES,"hERG current change (%, negative = inhibition) at 10uM [%]"
1,O=C(CCc1ccccc1)N1CCN(c2ccc(F)cc2)CC1,-23
2,CCn1cc([C@@H]2C[C@H]3CN(Cc4cccc(Cl)c4)C(=O)[C@]34CCCN24)c(C)n1,-41.7
3,CC(C)N(CCNC(=O)c1nn(Cc2ccccc2)c(=O)c2ccccc12)C(C)C,-66.1
4,O=C(COc1ccc2ccccc2c1)N1CCN(C(=O)c2ccco2)CC1,-61.7
5,Cn1ncc(Cl)c1C(=O)N1CCN(c2cccc(Cl)c2)CC1,-8.7
6,CC(C)(C)[C@]1(O)CCN2C[C@H]3c4ccccc4CCc4cccc(c43)[C@@H]2C1.Cl,-78.3
7,O=C(CN1CCCc2ccccc21)N/N=C/c1ccc(O)cc1O,-29.1
8,CN(C)CCn1c2c(c(SCC(=O)Nc3ccc4c(c3)OCCO4)nc1=O)CCC2,-16.1
9,Cc1ccc2oc3nc(C)c(C(=O)Nc4cccc(C(F)(F)F)c4)cc3c(=O)c2c1,6.48
10,CCS(=O)(=O)NCC(c1cccnc1)N1CCN(c2ccccc2)CC1 (stereo not shown),-28.1
11,COc1ccc(/C=N/NC(=O)c2ccccc2[N+](=O)[O-])cc1CN1CCc2cc(OC)c(OC)cc2C1C (stereo not shown),-63.9
12,O=C(NCCCN1CCc2ccccc2C1)C1CCN(S(=O)(=O)N2CCCC2)CC1,-2.78
13,O=C(c1ccc(Cl)c(S(=O)(=O)NCc2ccccc2)c1)N1CCN(c2ccccn2)CC1,-50.3
14,Cl.O=[N+]([O-])c1ccc(N2CCCNCC2)c2ncccc12,-64.8
15,O=C(c1ccccc1)N1N=C(c2ccccc2)CC1c1ccccc1[N+](=O)[O-] (stereo not shown),13.4
16,CCCCCc1n[nH]c2c1CCCC2,15.6
17,Cc1cccc(-c2noc(CNC(=O)COc3ccccc3C)n2)c1,-1.88
18,COc1ccccc1N1CCN(Cc2cc(=O)c(OCC(=O)Nc3ccccc3)co2)CC1,25.5
19,CCN(C(=O)c1cc2c(=O)n3ccccc3nc2n1C)C1CCCCC1,6.65
20,Cc1csc(C(C)NC(=O)c2ccc(OC3CCN(CCc4ccccc4)CC3)cc2)n1 (stereo not shown),-66.2
21,CCS(=O)(=O)Nc1ccc(Cc2ccc(NS(=O)(=O)CC)cc2)cc1,-7.91
22,Cn1c(N)c(C(=O)COC(=O)C2CCCC2)c(=O)n(C)c1=O,-20.6
